Assay results reported in article PMC4336329 (PLoS ONE, 2015).
About 14,000 (4.5%) of roughly 310,000 compounds showed an effect of 50% or more. Effects have a minus sign here. Only a selection was taken, and strong results are over-represented in it overall.

What follows are compounds tested against human ether-à-go-go-related gene (hERG) potassium channel (human, UniProt Q12809) (assay: primary screen, population patch clamp on CHO cells stably expressing hERG; higher = less effect of the substance).
Sequence of human ether-à-go-go-related gene (hERG) potassium channel (Q12809 whole entry, looked up): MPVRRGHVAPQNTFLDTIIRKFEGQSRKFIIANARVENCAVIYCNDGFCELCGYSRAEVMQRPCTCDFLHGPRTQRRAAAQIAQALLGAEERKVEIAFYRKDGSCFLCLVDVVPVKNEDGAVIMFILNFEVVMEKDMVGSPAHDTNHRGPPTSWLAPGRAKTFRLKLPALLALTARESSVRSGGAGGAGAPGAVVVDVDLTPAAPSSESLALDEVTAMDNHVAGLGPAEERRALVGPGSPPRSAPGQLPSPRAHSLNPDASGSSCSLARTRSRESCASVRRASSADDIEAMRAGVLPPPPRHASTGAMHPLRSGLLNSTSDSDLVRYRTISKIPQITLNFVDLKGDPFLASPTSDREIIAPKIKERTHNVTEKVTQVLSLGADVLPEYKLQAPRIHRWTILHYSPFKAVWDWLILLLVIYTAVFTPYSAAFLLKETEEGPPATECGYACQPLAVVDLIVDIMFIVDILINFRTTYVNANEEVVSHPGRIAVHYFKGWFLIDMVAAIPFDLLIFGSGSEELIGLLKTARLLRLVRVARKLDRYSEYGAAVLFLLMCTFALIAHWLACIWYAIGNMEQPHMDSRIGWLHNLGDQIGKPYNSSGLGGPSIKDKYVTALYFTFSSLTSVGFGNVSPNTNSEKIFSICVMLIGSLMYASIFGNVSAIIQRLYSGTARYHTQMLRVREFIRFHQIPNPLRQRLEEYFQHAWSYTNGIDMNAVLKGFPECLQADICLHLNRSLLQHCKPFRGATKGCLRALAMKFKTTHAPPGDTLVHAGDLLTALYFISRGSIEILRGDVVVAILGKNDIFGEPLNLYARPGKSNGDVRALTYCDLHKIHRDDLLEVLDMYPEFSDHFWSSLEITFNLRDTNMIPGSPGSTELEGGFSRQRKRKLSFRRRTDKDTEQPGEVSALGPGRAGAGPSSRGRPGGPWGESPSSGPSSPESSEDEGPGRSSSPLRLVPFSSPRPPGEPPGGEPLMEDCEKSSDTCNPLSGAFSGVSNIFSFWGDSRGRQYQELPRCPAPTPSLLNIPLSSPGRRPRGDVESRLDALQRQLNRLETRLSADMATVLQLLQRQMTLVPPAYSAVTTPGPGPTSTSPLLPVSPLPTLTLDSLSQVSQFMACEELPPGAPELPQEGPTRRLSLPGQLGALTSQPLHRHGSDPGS
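Also: peak tail current of the secondary pulse compared with the same well before compound.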

In order of rising “hERG current change (%, negative = inhibition) at 10uM” value:
1. COc1ccc(Cn2c(=N)c(C(=O)NCC3CCCO3)cc3c(=O)n4ccccc4nc32)cc1 (centres unmarked)  -82.2%
2. CCOC(=O)c1sc2nc(C)nc(NCc3ccc(Cl)cc3)c2c1C  -80.6%
3. COc1ccc(CCn2c(=N)c(C(=O)NCC3CCCO3)cc3c(=O)n4ccccc4nc32)cc1 (centres unmarked)  -77.9%
4. COc1ccc(CCn2c(=N)c(C(=O)NCC3CCCO3)cc3c(=O)n4ccccc4nc32)cc1OC (centres unmarked)  -75.9%
5. O=C(CN(C1CCCCC1)S(=O)(=O)c1ccc(Cl)cc1)NCc1cccnc1  -74.4%
6. Cn1c(CCN2CCCCC2)nc2cc(NS(=O)(=O)c3ccc(Cl)cc3)ccc21  -73.8%
7. CCN(CC)Cc1c(O)ccc2occ(C(=O)c3ccccc3)c12  -72.6%
8. O=[N+]([O-])c1cc(/C=N\O)ccc1Oc1ccc(F)cc1  -72.1%
9. CN(C)Cc1c(O)ccc2occ(C(=O)c3ccc(F)cc3)c12  -69.6%
10. Cn1c(=O)[nH]c(=O)c2c1nc(N(CCO)Cc1ccccc1)n2CCCc1ccccc1  -64.6%
11. Cc1ccc(S(=O)(=O)N(CC(=O)NCc2cccnc2)C2CCCCC2)cc1  -63.3%
12. CCOC(=O)c1sc2nc(CC(=O)OC)nc(NCCN(CC)CC)c2c1C  -62.7%
13. COC(=O)[C@@H]1[C@H]2C[C@H]3c4[nH]c5ccccc5c4CCN3C[C@@H]2CC[C@@H]1O  -57.5%
14. Cc1ccc(C(=O)c2coc3ccc(O)c(CN(C)C)c23)cc1.Cl  -54.7%
15. O=[N+]([O-])c1cc(/C=N/O)ccc1Oc1cccc(Cl)c1  -53.7%
16. CN(C)Cc1c(O)ccc2occ(C(=O)c3ccccc3)c12  -52.8%
17. CN(Cc1ccccc1)c1nc2c(c(=O)[nH]c(=O)n2C)n1CCCc1ccccc1  -51.8%
18. C[N+]1(CCCCSc2ccc(O)cc2)CCCCC1.[I-]  -51.7%
19. C/C(=N/N1CCN(Cc2cccc3ccccc23)CC1)c1cccnc1  -50.1%
20. COc1cc(/C=N/O)ccc1Oc1ccc([N+](=O)[O-])cc1[N+](=O)[O-]  -45.9%
21. Cc1oc2ccc(O)c(CN(C)C)c2c1C(=O)c1ccccc1  -42.4%
22. Cc1cc(C)c(S(=O)(=O)N(CC(=O)NCc2cccnc2)C2CCCCC2)c(C)c1  -37.4%
23. Cn1c(CCN2CCCCCC2)nc2cc(NC(=O)Nc3ccccc3)ccc21  -35.7%
24. COc1ccc(-c2noc(CSc3nnc(-c4ccccc4)n3C)n2)cc1  -32.8%
25. O=C(CN(C1CCCCC1)S(=O)(=O)c1ccccc1)NCc1cccnc1  -30%
26. Cn1c(CCN2CCCCC2)nc2cc(NC(=O)Nc3ccccc3)ccc21  -28%
27. Cc1ccc(C(=O)c2coc3ccc(O)c(Cl)c23)cc1  -26.5%
28. COc1ccc(N(CC(=O)N2CCc3ccccc3C2)S(C)(=O)=O)cc1Cl  -25.7%
29. CCOC(=O)N1CCN(CC(=O)Nc2cc(C)nn2-c2nc3ccccc3s2)CC1  -23.3%
30. COC(=O)C1C(O)CCC2CN3CCc4c([nH]c5ccccc45)C3CC21 (centres unmarked)  -21.1%
31. COc1ccc(C2(c3ccc(OC)cc3)NC(=O)N(CC(=O)Nc3ccc(OC(F)F)cc3)C2=O)cc1  -19.2%
32. CN(C)c1nc2c(c(=O)[nH]c(=O)n2C)n1CCCc1ccccc1  -19.1%
33. CCCCCn1c(N(C)Cc2ccccc2)nc2c1c(=O)[nH]c(=O)n2C  -17.1%
34. O=[N+]([O-])c1cc(/C=N/O)ccc1Oc1ccccc1Cl  -16%
35. COc1ccc2occ(C(=O)c3ccccc3)c2c1  -15.3%
36. O=C(NCc1ccccc1)C1=C[C@@H](c2ccccc2)C[C@@H](OCc2ccc(CO)cc2)O1  -14.4%
37. COc1ccc(S(=O)(=O)N(CC(=O)NCc2cccnc2)C2CCCCC2)cc1OC  -12.7%
38. COC(=O)[C@H]1[C@H]2C[C@H]3c4[nH]c5ccccc5c4CCN3C[C@@H]2CC[C@@H]1O  -12.5%
39. Cc1occc1C(=O)N1CCN(C(=O)C2CCCO2)CC1 (centres unmarked)  -12.2%
40. O=C(c1ccccc1)c1coc2ccc(O)c(Cl)c12  -10.9%
41. COc1ccc(-c2cc(C(=O)NCC3CCCO3)c3ccccc3n2)cc1 (centres unmarked)  -10.7%
42. CCOC(=O)c1sc2nc(CC(=O)OC)nc(NCC(=O)OC)c2c1C  -9.05%
43. Nc1c(C(=O)CSc2nc(-c3ccccc3)cs2)c(=O)[nH]c(=O)n1C1CC1  -7.63%
44. CC(=O)OCCCCCCCCCCC[N+]1(C)CCCCC1.[I-]  -7.49%
45. CCOC(=O)c1sc2nc(CC(=O)OC)nc(NCc3ccc(Cl)cc3)c2c1C  -7.35%
46. CC(=O)NCCC(=O)Nc1nc(-c2cccs2)c(-c2cccs2)s1  -6.66%
47. COc1ccccc1N(CC(=O)NC1CCCC1)S(=O)(=O)c1ccc(C)cc1  -5.82%
48. Cn1c(=O)[nH]c(=O)c2c1nc(NCCCO)n2CCCc1ccccc1  -5.36%
49. O=c1[nH]c(CSc2nnc(COc3ccccc3)n2-c2ccccc2)nc2ccccc12  -4.92%
50. Cc1cc(C(F)(F)F)c(C#N)c(SCC(=O)NC2CC2)n1  -4.11%
51. COC(=O)C1(C)NC(c2ccc(Cl)cc2)C2C(=O)N(c3ccccc3)C(=O)C21 (centres unmarked)  -3.27%
52. CCOC(=O)c1c(NC=O)sc2c1CCC2  -2.89%
53. C=C(C)Cn1c(N(CCO)Cc2ccccc2)nc2c1c(=O)[nH]c(=O)n2C  -2.53%
54. C/C(=N\N1CCN(C2c3ccccc3-c3ccccc32)CC1)c1cccnc1  -2.47%
55. O=C(COC(=O)c1cc(S(=O)(=O)N2CCOCC2)ccc1F)NC1CCCCC1  -2.25%
56. CN(C)Cc1c(O)ccc2occ(C(O)c3ccccc3)c12 (centres unmarked)  -2.08%
57. C(=N\N1CCN(Cc2cccc3ccccc23)CC1)/c1cccnc1  -1.95%
58. Cc1cc(-c2cc(-c3ccc(Cl)cc3)nc(N)c2C#N)co1  -1.55%
59. COc1ccc(-c2cc(C(=O)NCC3CCCO3)c3ccccc3n2)c(OC)c1 (centres unmarked)  -0.667%
60. CC(=O)NC1=NN(C(C)=O)C(C)(CS(=O)(=O)c2ccc3ccccc3c2)S1 (centres unmarked)  -0.325%
61. COC(=O)CCCCCCCCCC[N+]1(C)CCCCC1.[I-]  -0.248%
62. COc1ccc(OC)c(-n2c(-c3cc(-c4ccco4)[nH]n3)n[nH]c2=S)c1  1.18%
63. COc1cc(NC(=O)c2ccc(F)cc2)c(OC)cc1Cl  3%
64. COc1ccc(CCNC(=O)C(=O)NCC2CCCO2)cc1OC (centres unmarked)  3.13%
65. Cc1ccc(C)c(NC(=S)NNC(=O)c2csc3c2CCC(C)C3)c1 (centres unmarked)  3.17%
66. CCN(CC(=O)Nc1cccc(S(N)(=O)=O)c1)Cc1nc2ccccc2c(=O)[nH]1  3.49%
67. O=C(c1ccco1)n1nc(-c2ccccc2)nc1SCc1ccccc1  3.93%
68. COc1ccc(C(=O)Nc2ccccc2C(=O)NCC2CCCO2)cc1 (centres unmarked)  4.28%
69. COc1ccccc1NS(=O)(=O)c1ccc(C)c(NC(=O)C2CCCO2)c1 (centres unmarked)  4.4%
70. CCSCCOC(=O)C1=C(C)N(C)C(=O)NC1c1ccc2c(c1)OCO2 (centres unmarked)  5.29%
71. O=C(O)C1CCN1C1CCCCC1 (centres unmarked)  5.54%
72. CS(=O)(=O)N(CC(=O)NCc1cccnc1)C1CCCCC1  5.98%
73. Cn1c(=O)c2c(nc(SCC(=O)O)n2Cc2cc3c(cc2Cl)OCO3)n(C)c1=O  6.88%
74. COc1cccc(-c2noc(CCC(=O)NC3CCCC3)n2)c1  7.42%
75. CCCC(=O)Nc1nnc(SCC(=O)NCc2cccs2)s1  8.39%
76. COc1ccc(CCNC(=O)CCn2c(=O)c3ccccc3n(CC(=O)NCC3CCCO3)c2=O)cc1OC (centres unmarked)  8.86%
77. CCOC(=O)c1sc2nc(C)nc(NCc3ccccc3)c2c1C  9.35%
78. CC(NC1c2ccccc2-c2ccccc21)c1ccccc1 (centres unmarked)  9.54%
79. CCOc1ccc(N2C(=O)C3CCCN3C2=O)cc1 (centres unmarked)  10.1%
80. O=S1OC(c2ccccc2)c2cc(Cl)ccc21 (centres unmarked)  11%
81. CO/N=C/c1ccc(Oc2ccc(C)cc2)c([N+](=O)[O-])c1  12.1%
82. O/N=C\c1ccccc1Oc1ccc(F)cc1  12.8%
83. CCc1nc(SCc2ccccc2C#N)n[nH]1  13.4%
84. COc1ccc(Cl)cc1NC(=S)N1CCN(c2ncccn2)CC1  13.6%
85. O=C(CNC(=O)c1ccc2c(c1)OCCO2)N/N=C/c1ccc(Cl)cc1  14.1%
86. CCOC(=O)c1sc2nc(C)nc(NCc3ccc(F)cc3)c2c1C  17.2%
87. Cc1ccc(C(=O)c2coc3ccc(O)cc23)cc1  23.2%
88. O=C(O)c1cccnc1Nc1ccc(Cl)cc1  25%
89. COc1ccc(-n2nc(C(=O)NCC3CCCO3)c3ccccc3c2=O)cc1 (centres unmarked)  31.7%
